Test results taken from PubChem BioAssay (NCATS).
Results filed as inconclusive are left out. A number with no mark means an inactive call. Active and inactive are the calls of the source. Calls follow the shape of the dose curve; as a rule, active = well fitted curve in either direction with a large enough effect (not every such curve was filed as active); inconclusive = small, poorly fitted or top-dose-only effect, or another doubt; inactive = flat fitted curve, though single readings scatter.

Each compound was assayed against Mitogen-activated protein kinase 10 (Mus musculus) (UniProt Q61831) (assay: JNK3 AlphaScreen Assay (AID 530;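 also: kinase came from lysate of stimulated human HepG2 cells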)). Settings: JNK3 lysate, c-Jun phosphorylation; series mostly up to 57.1 µM.
From the text: NIH Chemical Genomics Center [NCGC]
NIH Molecular Libraries Screening Centers Network [MLSCN]
The c-jun N-terminal kinase (JNK) family are serine/threonine protein kinases that phosphorylate c-jun, a component of the transcription factor […] (AP-1). JNK kinases are members of the mitogen-activated protein kinase family including the extracellular regulated kinases and p38 kinases. Three JNK genes (JNK 1, 2, and 3) have been identified in humans so far. JNK1 and JNK2 have a broad distribution and JNK3 is primarily found in neuronal tissues and cardiac myocytes.
JNK3 has been under consideration as a target for the treatment of neurodegenerative disorders. […] JNK pathway is also involved in pathological process in a mouse model of Parkinson's disease (Xia et al., 2001).
Given these potential tissue distributions and links to neuroprotection, JNK3 inhibitors should provide useful investigational tools to study the role of this kinase in several diseases including, arthritis, stroke, myocardial infarction, ischemic injury and Parkinson's disease.
A homogeneous AlphaScreen is developed to measure the activity of JNK3. AlphaScreen is a two bead-based proximity-dependent chemical energy transfer luminescent assay platform. The phosphorylation of a biotinylated c-jun substrate by JNK3 can be detected with an antibody raised against phosphorylated c-jun. This process brings streptavidin donor beads and Protein-A acceptor beads to within a proximity range of <200 nm, and subsequently lead a chemical luminescent reaction upon exciting donor beads with 680 nm laser excitation light. Inhibition of JNK3 activity by small molecules and subsequent decrease in the antibody binding to biotinylated c-jun could attenuate or abolish this chemical luminescent reaction.
Yang DD, Kuan CY, Whitmarsh AJ, Rincon M, Zheng TS, Davis RJ, Rakic P and Flavell RA (1997) Absence of excitotoxicity-induced apoptosis in the hippocampus of mice lacking the Jnk3 gene. Nature 389:865-870. [PMID: 9349820]
Herdegen T, Claret FX, Kallunki T, Martin-Villalba A, Winter C, Hunter T, and Karin M (1998) Lasting N-terminal phosphorylation of c-Jun and activation of c-Jun N-terminal kinases after neuronal injury. J.Neurosci. 18:5124-5135. [PMID: 9651196]
Xia XG, Harding T, Weller M, Bieneman A, Uney JB and Schulz JB (2001) Gene transfer of the JNK interacting protein-1 protects dopaminergic neurons in the MPTP model of Parkinson's disease. Proc.Natl.Acad.Sci.U.S.A. 98:10433-10438.
NCGC Assay Protocol Summary:
GST-cJun (1-79) (Stratagene, La Jolla CA, #205145) was biotnylated by PerkinElmer (PerkinElmer-BioSignalInc. Montreal, Canada) and was detectable by the streptavidin Donor beads. Anti-(phospho)cJun (Ser73) antibody was from UpState (Charlottesvilles, VA, #06-659). JNK3-containing lysates were generated from HepG2 cells and pre-activated by interleukin1-beta and tumor necrosis factor alpha. All reagents were stored at -20 C before using. Phosphorylated biotinylated-GST-cJun was recognized by Anti-(phospho)cJun (Ser73) antibody and this process brings acceptor and donor beads together. Therefore JNK3 phosphorylation of cJun can be measured by Alpha reading by EnVision (PerkinElmer, Boston, MA).
The composition of kinase buffer was (in mM) 20 tris- HCl (pH 7.6) 10 MgCl2, 1 DTT, and 0.1 Na3VO4 and 0.01% Tween-20. Beads were diluted in detection buffer containing (in mM) 20 tris-HCl (pH 7.7), 20 NaCl and 80 EDTA and 0.3% BSA. The assay was performed at room temperature. All compounds were screened as titrations from 0.6 nM to 46 uM final concentration. The assay was performed in 1536-well format (white solid bottom and untreated) as follows:
Sequence,Parameter,Value,Description
1,Reagent,3 uL,Biotin-GST-cJun, Anti-(phospho)cJun and pre-activated JNK3-containing lysates
2,Compound,23 nL,Final concentration was 0.6nM to 46uM
3,Time,15 minutes,Room Temperature
4,Reagent,1 uL,ATP final concentration 10uM
6,Reagent,0.5 uL,2ng/well bead mixture
[…]
% is scaled to controls: 0 for no effect and ±100 for the full control effect.

| Structure (SMILES) | outcome | activity change, negative = inhibition |
| --- | --- | --- |
| C/C=C/c1ccc2c(c1)OCO2 | inactive |  |
| CS(=N)(=O)CC[C@@H](N)C(=O)O (stereo not given in full) | inactive |  |
| O=C(Nc1ccccc1)N1CC[C@@]2(CCCN(C(=O)Oc3ccccc3)C2)C1 | inactive |  |
| c1cnc(N2CC3(CCNCC3)C2)nc1 | inactive |  |
| CC[C@@H]1[C@@H]2C[C@H]3[C@H]4N(C)c5ccccc5[C@@]45C[C@@H]([C@@H]2[C@@H]5O)N3[C@H]1O | inactive |  |
| CN1CC[C@@]2(CCCN(C(=O)c3ccncc3)C2)C1 | inactive |  |
| COC(=O)NC(=S)Nc1ccccc1NC(=S)NC(=O)OC | inactive |  |
| CC1=CC(=O)C2=C(C)C[C@@H](O)[C@@H]3[C@@H](OC(=O)[C@H]3C)[C@H]12 | inactive |  |
| CCNC[C@H](O)c1cccc(O)c1 | inactive |  |
| CCOc1ccc(N)cc1 | inactive |  |
| O=C(NCNC(=O)N[C@H]1C(=O)NC(=O)N1CO)N[C@H]1C(=O)NC(=O)N1CO | inactive |  |
| CN1C[C@H](CO)C=C2c3cccc4[nH]cc(c34)C[C@@H]21 | inactive |  |
| CC(C)(C)NC[C@H](O)c1cc(Cl)c(N)c(Cl)c1 | inactive |  |
| O=C(Nc1cccc(F)c1)N1CC[C@@]2(CCCN(C(=O)Oc3ccccc3)C2)C1 | inactive |  |
| CN1CCc2cc3c(cc2[C@@H]1[C@@H]1OC(=O)c2c1ccc1c2OCO1)OCO3 | inactive |  |
| N[C@H]1C[C@H]1c1ccccc1 | inactive |  |
| CN=C=S | inactive |  |
| ClC(Cl)=C(Cl)Cl | inactive |  |
| C[C@@]12CC[C@H](O)C[C@@H]1CC[C@H]1[C@H]2CC[C@@]2(C)[C@@H](C3=CC(=O)OC3)CC[C@]12O | inactive |  |
| COC1=CC(=O)OC(CCc2ccccc2)C1 (stereo not given) | inactive |  |

| Structure (SMILES) | outcome | activity change, negative = inhibition |
| --- | --- | --- |
| C[C@H]1CCCC(=O)CCC/C=C/c2cc(O)cc(O)c2C(=O)O1 | inactive |  |
| CN1CCCC2(CCN(C(=O)c3csnn3)CC2)C1 | inactive |  |
| CN1CC[C@@]2(CCCN(C(=O)Oc3ccccc3)C2)C1 | inactive |  |
| O=C(Cl)C(Cl)(Cl)Cl | inactive |  |
| c1ccc(N2CCCC3(CCNCC3)C2)cc1 | inactive |  |
| CC(C)(C)OO | inactive |  |
| O=C(Nc1ccccc1)N1CC2(CCN(C(=O)Oc3ccccc3)CC2)C1 | inactive |  |
| CC(C)c1ccc(C(c2c(O)c3ccccc3oc2=O)c2c(O)c3ccccc3oc2=O)cc1 |  | -6.98% [at 11.4 µM] |
| CN[C@@H](C)[C@H]1CC[C@@H](N)[C@@H](O[C@@H]2[C@@H](O)[C@@H](O[C@H]3OC[C@@](C)(O)[C@@H](NC)[C@@H]3O)[C@H](N)C[C@@H]2N)O1 (tested in a mixture with another compound) | inactive |  |
| N#Cc1ccc(CN2CCCC3(CCN(C(=O)Oc4ccccc4)CC3)C2)cc1 | inactive |  |
| C=C[C@H]1CN2CC[C@@H]1C[C@H]2[C@@H](O)c1ccnc2ccccc12 | inactive |  |
| C[C@H]1OC[C@@H](C[N+](C)(C)C)O1 | inactive |  |
| C[N+]1(C)CCO[C@](O)(c2ccc(-c3ccc([C@]4(O)C[N+](C)(C)CCO4)cc3)cc2)C1 | inactive |  |
| NC[C@H](O)c1ccc(O)cc1 | inactive |  |
| O=C1C=C2C=C[C@H]3C[C@@]2(O1)[C@H]1CCCCN31 | inactive |  |
| N#Cc1ccc(CN2CC[C@@]3(CCCN(C(=O)Oc4ccccc4)C3)C2)cc1 | inactive |  |
| O=C(Nc1ccccc1)N1CC[C@@]2(CCCNC2)C1 | inactive |  |
| COCC(=O)N1CCC2(CCCN(Cc3ccncc3)C2)CC1 | inactive |  |
| CC(=O)OCC(=O)[C@@H]1CC[C@H]2[C@H]3CC[C@H]4C[C@@H](O)CC[C@]4(C)[C@@H]3C(=O)C[C@@]12C | inactive |  |
| Clc1ccc([C@@H](OCCN2CCCCC2)c2ccccc2)cc1 | inactive |  |
